A selection: hits, their analogues and other compounds. The true share with any hit is near 19%.
DT40 TDP1 CPT: DT40-hTDP1 cell growth loss with CPT; chicken DT40 Tdp1-/-;hTDP1 cells + 20 nM CPT, ATP luminescence, 48 h; Potency, µM (highest dose often 46.2 µM), for the others: at the top dose activity change, negative = growth inhibition, actives largely listed as inhibitors; actives 12% (n = 420,000); AID 686979; note: potency is the fitted concentration of half-maximal effect; nearly all actives have a fitted effect of over 55% in size
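Chicken DT40 Tdp1-/- cells complemented with human TDP1, 400 cells/well, exposed to compounds plus 20 nM camptothecin for at least 48 h at 37 C; viability read as ATP content by CellTiter-Glo luminescence.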
HT1080NT lethal: kills 2HG-producing HT-1080-NT fibrosarcoma cells; actives 1.6% (n = 360,000); Potency, µM (titrated, usually from 46.1 µM), for the others: at the highest dose activity, negative = less viability, hits mostly cytotoxic; HT-1080-NT fibrosarcoma viability, CellTiter-Glo ATP luminescence, 48 h; AID 686970;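 note: NT is the 2HG producing partner of a matched IDH1 knockdown line; potency is the fitted concentration of half-maximal effect; 0% = DMSO-treated cells and -100% = media-only wells without cells; nearly all actives have a fitted effect of over 55% in size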
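HT-1080-NT fibrosarcoma cells (2HG-overproducing), 750 cells/well in RPMI with 5% FBS, dosed after 2 h and incubated 48 h at 37C. CellTiter-Glo luminescence normalized to DMSO and no-cell wells; concentration-response curves fitted and classed.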
IL1B secr inh: inhibitors of inflammasome signaling (IL-1 beta secretion); THP-1 LPS/ATP IL-1B secretion, AlphaLISA, 16 h; stronger effect = lower value; actives 4.7% (n = 360,000); AID 743279; activity change, % at 57.5 µM; in the data active = activity change below about -50%; inconclusive = mostly about -30% to -49%
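Secreted IL-1B measured by AlphaLISA bead assay after 16 h compound exposure of THP-1 cells; compounds (final up to 57.5 uM) added 1 h before LPS (250 ng/mL) and ATP (1.25 mM) stimulation; lower signal means less secretion.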
HT1080 IDH1KD tx: HT-1080 IDH1 knockdown cell toxicity (counter line); HT-1080 IDH1 knockdown viability, ATP luminescence, 48 h; Potency, µM (titrated, usually from 46.1 µM), for inactives: at the top dose activity, negative = toxicity, hits mostly cytotoxic; actives 2% (n = 360,000); AID 686971;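 note: potency is the fitted concentration of half-maximal effect; 0% = DMSO wells and -100% = cell-free medium wells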
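Viability of IDH1-knockdown HT-1080 fibrosarcoma cells was assessed by CellTiter-Glo after 48 h at 37 °C with titrated compound; concentration-effect curves were classified by fit quality and response size.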
DT40 TDP1 no CPT: qHTS for Inhibitors of human tyrosyl-DNA phosphodiesterase 1 (TDP1): qHTS in cells in absence of CPT; actives 15% (n = 420,000); DT40 Tdp1-/- hTDP1 cells, no CPT, ATP luminescence, 48 h; Potency, µM (doses to about 46.2 µM), inactives show top-dose activity change, negative = growth inhibition, most hits filed as inhibitors; note: potency is the fitted concentration of half-maximal effect; nearly all actives have a fitted effect of over 55% in size
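Luminescent ATP content (CellTiter-Glo) served as the growth readout. Knockout chicken DT40 cells expressing human TDP1 were exposed to compounds without camptothecin for a minimum 48 hr at 37 °C.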
Numbers without * were called inactive; ? = inconclusive; / = no result shown; [ ] = remark or other dose. Unless noted, calls come from the whole dose curve; as a rule, active = well fitted curve in the direction sought with a large enough effect; inconclusive = small, poorly fitted or top-dose-only effect, or another doubt; inactive = no such curve, though single readings can be large; an effect the other way counts as inactive or inconclusive. Unless noted, % is set by controls: 0 for no effect and ±100 for the full control effect.

SMILES	DT40 TDP1 CPT	HT1080NT lethal	IL1B secr inh	HT1080 IDH1KD tx	DT40 TDP1 no CPT
CCOc1ccc(-n2c(/C=C/c3cccc(F)c3)nc3cc(OC)c(OC)cc3c2=O)cc1	9.2µM*	/	/	/	9.2µM*
CCN(Cc1ccccc1)S(=O)(=O)c1ccc(S(=O)(=O)N2CCN(C)CC2)cc1	-28.9%	-1.1%	-2.9	4.5%	-14.3%
Clc1ccc(OCc2nn3c(C4CCCCC4)nnc3s2)cc1	20.6µM*	?	-8.6	?	20.6µM*
COc1ccc(CCNC(=O)CCC(=O)N2CC(C)Oc3ccccc32)cc1OC (stereo not drawn)	-21.0%	0.7%	-25.7	-2.0%	?
C=CCNC(=O)c1sccc1Oc1ccc(F)cc1[N+](=O)[O-]	4.6%	-3.5%	0.0	-1.1%	3.5%
Cc1ccc(C)c(NC(=O)CN2C(=O)C3(SCC(=O)N3c3ccc(C)c(C)c3)c3ccccc32)c1 (stereo not drawn)	?	/	/	/	18.4µM*
CCCCc1ccc(-n2nc3cc(C)c(NC(=O)c4ccc(C#N)cc4F)cc3n2)cc1	-9.9%	/	/	/	-23.7%
CC(C)n1nc(C(=O)Nc2cccc(S(=O)(=O)N3CCOCC3)c2)c2ccccc2c1=O	20.6µM*	-2.1%[9.24 µM]	2.4	-9.2%	?
COc1ccc(OC)c(N(CC(=O)NCc2ccccc2)S(=O)(=O)c2ccc(OC)c(OC)c2)c1	20.6µM*	-9.2%	47.4	1.1%	?
COc1ccc(NS(=O)(=O)c2cccc(NC(=O)C34CCC(CC3)C4)c2)cc1	?	-18.5%	-2.9	-23.1%	20.6µM*
CCc1cccc(NC(=O)c2sc3nc[nH]c(=O)c3c2C)c1	?	/	/	/	20.6µM*
CCOc1ccc(S(=O)(=O)NCC(=O)OCc2nnc(-c3ccccc3)o2)cc1	-13.1%	3.0%	4.4	6.6%	-24.3%
O=C(c1ccc(CS(=O)Cc2ccccc2Cl)o1)N1CCN(c2cccc(Cl)c2)CC1 (stereo not drawn)	?	-37.0%	-23.0	-25.8%	?
O=C(COc1ccc2c(-c3ccccc3)cc(=O)oc2c1)Nc1ccc(CN2CCOCC2)cc1	20.6µM*	5.2%	-11.1	-2.2%	?
Cc1cc(-c2ccccc2)nc(N/N=C/c2ccccc2)n1	20.6µM*	0.4%	-7.1	-7.2%	23.1µM*
CC1CCN(S(=O)(=O)c2ccc(NC(=O)CN3CCCC(C)C3)cc2)CC1 (stereo not drawn)	?	?	-21.4	?	?
COc1ccc([C@H]2N[C@]3(CCCN(Cc4ccc(C(F)(F)F)cc4)C3=O)[C@H]3C(=O)N(Cc4ccccc4)C(=O)[C@@H]23)cc1	?	-26.9%	0.0	?	18.4µM*
CN(C)c1ccc(N=c2sc3ccccc3n2C)cc1	-29.5%	-19.8%	-50.8*	-7.6%	-30.0%
O=C(CSc1nc(-c2ccccc2)[nH]c1-c1ccccc1)Nc1ccc2c(c1)OCO2	20.6µM*	/	/	/	14.6µM*
COc1cccc(-c2cccc(NC(=O)C3CCN(Cc4ccc(CO)o4)CC3)c2)c1	-13.2%	7.2%	-20.0	-0.1%	8.3%
Cc1cc2cc(CN(Cc3ccco3)C(=O)NCc3ccccc3)c(=O)[nH]c2cc1C	2.2%	17.2%	14.3	13.0%	11.5%
COc1cccc(-c2coc3c(C)c4oc(=O)c(CC(=O)O)c(C)c4cc23)c1	2.2%	0.4%	32.8	9.4%	-27.7%
CCOC(=O)c1ccc(N2Cc3ccccc3C2=NC(=O)c2cccc([N+](=O)[O-])c2)cc1	-26.6%	-0.5%	?	-17.0%	2.8%
COc1ccc(CNC(=O)C2CCN(S(=O)(=O)c3ccc4c(c3)CC(C)N4C(=O)C3CC3)CC2)cc1 (stereo not drawn)	1.1%	-5.6%	-6.2	-14.7%	6.8%
Cc1ccc(S(=O)(=O)Nc2cccc(S(=O)(=O)Nc3ccccc3C(=O)O)c2)c(C)c1	29.3%	0.2%	2.9	0.3%	3.7%
Cc1cccc(S(=O)(=O)N2CCN(c3nc(-c4cccs4)nc4ccccc34)CC2)c1	-9.5%	0.8%	/	-2.2%	-12.7%
Fc1cccc(-n2c(-c3ccco3)nc3nc4ccccc4nc32)c1	-14.8%	6.4%	-0.1	6.7%	-17.5%
Cc1occc1C(=O)Nc1ccc([N+](=O)[O-])cc1Br	1.3µM*	-2.1%	-20.3	-1.9%	29.1µM*
CCN(CC)S(=O)(=O)c1cccc(S(=O)(=O)c2cccc(S(=O)(=O)N(CC)CC)c2)c1	20.6µM*	-0.5%[9.24 µM]	-22.6	?	18.4µM*
